High-throughput results as filed in PubChem.
In the library only some 3.5% were active in any assay of this set; here they are far more common.
FBW7 activator = activators of human E3 ligase FBW7. Q969H0. AlphaScreen FBW7–phospho-cyclin E peptide binding, activator screen. normalized activity (activation), % at 26.1 µM. 0.13% of 650,000 active. AID 1259310; in the data active = normalized activity above about 1.9%;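 also: purified mutant Fbw7 with reduced substrate affinity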
MITF inh = blocks human microphthalmia-associated transcription factor; O75030; AlphaScreen MITF homodimerization, bead proximity signal; inhibition, % at 2.6 µM; 0.91% of 650,000 active; AID 1259374; in the data active = inhibition above about 50%;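 also: 0% = vehicle wells with protein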
GPR151 ag = activates the human receptor GPR151; Q8TDV0; PathHunter beta-arrestin GPR151 cells, luminescence; activation, % at 11.2 µM; 1% of 650,000 active; AID 1508602; in the data active = activation above about 4.9%;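 also: 0% = median of compound wells and 100% = cells with positive control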
TEAD-YAP inh = TEAD-YAP interaction inhibition; HEK-TIYL cells, TEAD-Gal4/YAP UAS-luciferase luminescence; inhibition, % at 9.12 µM; 1.4% of 640,000 active; AID 1259422; in the data active = inhibition above about 32%;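 also: 0% = median of test compound wells and 100% = reference inhibitor wells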
GPR151 conf act = human GPR151 activation, confirmation screen. shares compounds with GPR151 ag. GPR151 PathHunter beta-arrestin cells, luminescence, 90 min; % of EA-reagent control over plate median. activation, % at 11.2 µM. 6,700 tested, under 10 active;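 active = mean percent activation across replicates above the confirmation screen cutoff of 4.91%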
GPR119 counter = activates human GPR119 in a GPR151 counter-screen; shares compounds with GPR151 ag; GPR119 PathHunter beta-arrestin cells, luminescence, 90 min; 0 = compound-well median, 100 = enzyme-acceptor control; activation, % at 11.2 µM; 0.3% of 6,700 active; AID 1508611;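 active = mean percent activation in the counterscreen above 29.09%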;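 also: counterscreen on off-target GPR119 to flag nonselective hits from the GPR151 activator screen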
Target sequence (Q8TDV5 whole entry, looked up): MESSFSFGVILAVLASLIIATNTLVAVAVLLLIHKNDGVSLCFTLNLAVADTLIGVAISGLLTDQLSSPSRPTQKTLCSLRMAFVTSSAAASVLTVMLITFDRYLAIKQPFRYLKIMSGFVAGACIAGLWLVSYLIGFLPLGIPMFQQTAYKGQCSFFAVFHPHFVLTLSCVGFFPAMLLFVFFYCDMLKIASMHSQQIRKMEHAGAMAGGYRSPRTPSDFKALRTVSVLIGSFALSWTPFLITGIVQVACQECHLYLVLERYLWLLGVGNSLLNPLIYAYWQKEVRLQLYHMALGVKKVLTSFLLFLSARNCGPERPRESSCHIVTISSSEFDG
Numbers without * were called inactive; x = not tested or not shown.

SMILES	FBW7 activator	MITF inh	GPR151 ag	TEAD-YAP inh	GPR151 conf act	GPR119 counter
CC(C)NC(=O)c1ccc2c(c1)CC(c1nc3ccc(-c4ccnc(N)n4)cc3[nH]1)CO2 (stereo not given)	-0.1	1.6	0.1	-13.4	x	x
CCCN1C(=O)/C(=C2/C(=O)N(C)c3ccccc32)SC1=S	-0.1	3.0	-0.1	5.5	x	x
Cc1cccc(NC(=O)CCC2CCN(C(=O)c3cc(C)nc(C)n3)CC2)c1	0.1	7.8	5.2*	3.6	0.7	13.6
COc1ccc(-c2noc(-c3cccc(C)c3)n2)cc1	-0.1	-9.1	3.8	-54.6	x	x
CC(C(=O)NCc1cccnc1)n1c2ccccc2c2cnn(C)c(=O)c21 (stereo not given)	-0.1	21.8	-0.7	3.6	x	x
CN1/C(=C\C=N\NC(=S)Nc2cccnc2)C(C)(C)c2ccccc21	-0.3	2.9	7.4*	28.8	-0.3	2.5
CCCC(=O)NC(c1ccc(O)c(OCC)c1)c1cc([N+](=O)[O-])c2cccnc2c1O (stereo not given)	-0.2	40.7	-0.3	14.7	x	x
COc1ccc(C(=O)NC(=S)Nc2ccccc2O)cc1	-0.1	-9.6	6.8*	-31.3	0.5	-3.0
COc1ccc(CN2CCN(Cc3cc4ccccc4[nH]3)CC2CCO)c(F)c1 (stereo not given)	0.0	17.4	-0.9	-5.2	x	x
C[C@@H](O)[C@@H]1NC(=O)[C@@H]2C[C@H](NCc3ccccc3)CN2C1=O	0.1	16.0	-0.7	15.3	x	x
CCOc1ccc(/C=C2\NC(=S)N(C)C2=O)c(OCC)c1	0.0	10.5	-0.4	9.8	x	x
CC(C)C(=O)N(CC(=O)Nc1sc2c(c1C(N)=O)CCCC2)Cc1ccccc1	-0.1	-1.9	7.1*	5.6	0.3	7.2
COc1ccc(C2(CC(=O)N3CC[C@@H](O)C3)CC(=O)N(CCC(C)C)C2=O)cc1 (stereo not given in full)	0.8	2.4	6.7*	7.8	0.1	2.5
CCOc1cc(C(=O)Nc2ccccc2N2CCOCC2)cc(OCC)c1OCC	-0.1	-2.4	5.8*	4.7	-0.5	-8.9
CCCN(CCC)CCN1C(=O)C2C(C(=O)Nc3ccc(F)c(Cl)c3)C3C=CC2(O3)C1C(=O)NC1CCCC(C)C1C (stereo not given)	-0.1	1.4	6.9*	9.0	1.2	-1.5
NS(=O)(=O)c1ccc(NC(=O)COc2ncnc3scc(-c4ccccc4)c23)cc1	0.0	-11.9	5.5*	-4.3	-1.1	1.5
O=C(Cc1c(F)cccc1Cl)Nc1cc(C(=O)Nc2ccncc2)ccc1N1CC2CC(C1)c1cccc(=O)n1C2 (stereo not given)	0.1	6.3	0.6	0.3	x	x
Cc1cc(OCC(O)CN2CCN(c3ccccc3F)CC2)cc(C)c1Cl (stereo not given)	-0.1	-12.9	0.0	-2.1	x	x
CCOC(=O)C1C(=O)C=C(c2ccc(C)cc2)CC1c1ccccc1OCC (stereo not given)	0.5	14.7	5.3*	3.1	0.1	-0.1
Cc1cc(C)c2cc(C#N)c(N3CCCN(C(=O)CCC(=O)O)CC3)nc2c1	-0.1	5.7	1.2	-6.6	x	x
Nc1cccc2c1C(=O)N(C(=O)c1ccc3c(c1)S(=O)(=O)N=C1CCCCCN13)C2=O	-0.1	4.0	0.0	3.4	x	x
COc1ccc(OCC(O)CN2CCCCCC2)cc1 (stereo not given)	0.6	48.6	0.3	-7.9	x	x
c1ccc(C2=NCCCO2)cc1	0.0	-21.7	10.4*	8.7	0.6	-6.4
CN1CCN(C(c2ccc(F)cc2)c2sc3ncnn3c2O)CC1 (stereo not given)	0.0	-1.0	-2.9	1.4	x	x
CCOc1ccc(Cl)cc1S(=O)(=O)N1CCN(c2ccc(F)cc2)CC1	-0.1	2.4	5.0*	11.5	-0.1	-3.4
SMILES	FBW7 activator	MITF inh	GPR151 ag	TEAD-YAP inh	GPR151 conf act	GPR119 counter
C=CCOc1ccc(/C=C2/C(=O)NC(=O)N(c3ccc(OCC)cc3)C2=O)cc1OCC	0.1	10.3	7.6*	12.3	1.0	6.1
O=C(Nc1ccc(N2CCOCC2)cc1)C1CC(=O)N(Cc2ccccc2)C1 (stereo not given)	-0.1	1.4	7.6*	8.8	-0.4	-0.7
O=C(Nc1cccnc1)c1ccc(Cl)c(Cl)c1	-0.1	7.1	0.3	-17.1	x	x
CC(C)c1ccc(NC(=O)c2cc(S(=O)(=O)N3CCc4ccccc43)ccc2F)cc1	0.1	0.2	7.4*	-10.7	-1.1	-11.0
CCOc1ccc(OCC)c(NC(=O)CN2CCN(C(C)=O)CC2)c1	0.0	19.1	6.8*	-1.3	-0.7	-6.3
COc1cccc(-c2ccc(=O)n(CC(=O)Nc3ccc(Cl)c(C(F)(F)F)c3)n2)c1	0.2	-7.4	18.4*	-1.7	0.5	-1.4
COc1ccc(O)c(/C=N/NC(=O)c2cc([N+](=O)[O-])cc([N+](=O)[O-])c2)c1	0.4	19.7	7.0*	-8.9	-1.1	-9.9
CC(=O)Nc1ccc(Nc2nc(Nc3cccc(N(C)C)c3)ncc2C)cc1	-0.2	7.3	5.5*	8.0	-0.5	-11.8
CC(=O)NC(Cc1ccc(F)cc1)C(=O)NC1CCN(C(=O)Nc2ccccc2F)CC1 (stereo not given)	-0.2	5.0	-0.3	-8.9	x	x
CC(C)OC(=O)CC(NC(=O)OC(C)(C)C)c1ccccc1 (stereo not given)	0.0	10.4	8.1*	x	0.2	6.7
Cc1nc(=O)c(-c2ccccc2)c(C)n1-c1ccc(C(=O)O)cc1	0.6	5.1	-1.4	2.7	x	x
Cc1c(S(=O)(=O)Nc2cccc(Cl)c2)c(=O)n(C)c(=O)n1C	-0.1	2.4	-0.2	-1.6	x	x
COc1ccc(N2CCN(C(=O)CN3CCN(c4cc(Cl)ccc4C)CC3)CC2)cc1	-0.2	-1.1	7.2*	-3.1	0.3	5.6
COC(=O)C(C)N1C(=O)S/C(=C/c2ccc(-c3ccccc3)o2)C1=O (stereo not given)	0.4	7.7	-0.1	-32.9	x	x
COc1ccc(CC(=O)Nc2cc(Cl)ccc2C(=O)O)cc1	0.0	-7.3	5.6*	0.0	-0.2	-7.0
Cc1cc2ccccc2n1CCNC(=O)c1ccc(Br)cc1	-0.1	0.7	5.0*	-12.7	-0.4	6.8
OCCn1c(-c2ccc(Cl)cc2)csc1=Nc1ccccc1	0.0	22.8	-1.6	-19.6	x	x
CC(=O)N1N=C(c2ccc3nccnc3c2)CC1c1ccccc1 (stereo not given)	0.0	12.8	5.9*	1.2	-1.7	-20.8
O=C(CSc1nc2ncccc2[nH]1)Nc1ccc(F)c(Cl)c1	-0.2	6.8	7.2*	3.7	0.1	0.1
CCOCCCNC(=O)c1ccc(OC(C)=O)cc1	0.0	12.6	6.8*	-2.5	0.2	-15.8
COc1cc(Nc2cccc(C(=O)NCCN(C(C)C)C(C)C)n2)cc(OC)c1OC	0.0	13.5	1.5	-1.2	x	x
Cc1ccc2c(c1)cc(CN1CCN(CCO)CC1)c(=O)n2Cc1cccc(F)c1	-0.2	-3.6	1.3	-6.1	x	x
COc1ccc(C2=NN(C(C)=O)C(c3ccccc3)C2)cc1OC (stereo not given)	0.5	9.8	1.1	-17.3	x	x
CC1=C(C(=O)Nc2nc3ccccc3s2)C(c2ccc(C)cc2)C2=C(CC(C)(C)CC2=O)N1 (stereo not given)	0.4	-4.2	6.5*	14.9	0.9	17.8
CC(=O)Nc1ccc(C(=O)Nc2ccc(CC(=O)O)cc2)cc1	0.0	3.4	0.0	2.0	x	x
